Source: the supplement of paper PMC8728848
About 410 targets per protein were measured; listed, in parts, are those with the strongest signals and a random draw of the rest.

Tests used:
Test in all cases: glycan array binding signal (z-score within array); higher = stronger binding
Settings in all cases: glycan notation: IUPAC condensed, linker removed
[1] = target: Fuc(a1-2)Gal(b1-3)GalNAc(a1-3)[Fuc(a1-2)]Gal(b1-4)GlcNAc
How it was run: (§1)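 Negative Z-scores can be read as non-binding. The Z-score is calculated within each array and then averaged across arrays of one protein sequence at different concentrations or buffers and across linkers. Arrays, 3228 in all, were curated from the Consortium for Functional Glycomics database and kept only where the protein sequence was available.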

[2] = target: Fuc(a1-2)Gal(b1-3)[Fuc(a1-4)]GlcNAc(b1-2)Man(a1-3)[Fuc(a1-2)Gal(b1-3)[Fuc(a1-4)]GlcNAc(b1-2)Man(a1-3)]Man(b1-4)GlcNAc(b1-4)GlcNAc
How it was run: as §1

[3] = target: Fuc(a1-2)Gal(b1-4)GlcNAc(b1-2)[Fuc(a1-2)Gal(b1-4)GlcNAc(b1-4)]Man(a1-3)[Fuc(a1-2)Gal(b1-4)GlcNAc(b1-2)Man(a1-6)]Man(b1-4)GlcNAc(b1-4)GlcNAc
How it was run: as §1

[4] = target: Fuc(a1-2)Gal(b1-4)GlcNAc(b1-6)GalNAc
How it was run: as §1

[5] = target: Fuc(a1-2)Gal(b1-4)[Fuc(a1-3)]GlcNAc(b1-2)Man(a1-3)[Fuc(a1-2)Gal(b1-4)[Fuc(a1-3)]GlcNAc(b1-2)Man(a1-6)]Man(b1-4)GlcNAc(b1-4)[Fuc(a1-6)]GlcNAc
How it was run: as §1

[6] = target: Fuc(a1-2)Gal(b1-4)[Fuc(a1-3)]GlcNAc(b1-3)GalNAc
How it was run: as §1

[7] = target: Fuc(a1-2)Gal3S(b1-4)GlcNAc
How it was run: as §1

Fuc(a1-2)[Gal(a1-3)]Gal = target: Fuc(a1-2)[Gal(a1-3)]Gal
How it was run: as §1

[8] = target: Fuc(a1-2)[Gal(a1-3)]Gal(b1-3)GlcNAc(b1-2)Man(a1-3)[Fuc(a1-2)[Gal(a1-3)]Gal(b1-3)GlcNAc(b1-2)Man(a1-6)]Man(b1-4)GlcNAc(b1-4)[Fuc(a1-6)]GlcNAc
How it was run: as §1

[9] = target: Fuc(a1-2)[Gal(a1-3)]Gal(b1-4)GlcNAc(b1-2)Man(a1-3)[Fuc(a1-2)[Gal(a1-3)]Gal(b1-4)GlcNAc(b1-2)Man(a1-6)]Man(b1-4)GlcNAc(b1-4)GlcNAc
How it was run: as §1

[10] = target: Fuc(a1-2)[GalNAc(a1-3)]Gal(b1-3)GlcNAc(b1-2)Man(a1-3)[Fuc(a1-2)[GalNAc(a1-3)]Gal(b1-3)GlcNAc(b1-2)Man(a1-6)]Man(b1-4)GlcNAc(b1-4)[Fuc(a1-6)]GlcNAc
How it was run: as §1

[11] = target: Fuc(a1-2)[GalNAc(a1-4)]Gal(b1-4)GlcNAc
How it was run: as §1

Fuc(a1-3)GlcNAc = target: Fuc(a1-3)GlcNAc
How it was run: as §1

[12] = target: Fuc(a1-3)[Gal(b1-4)]GlcNAc(b1-6)GalNAc
How it was run: as §1

[13] = target: Fuc(a1-3)[Gal(b1-4)]GlcNAc6S
How it was run: as §1

[14] = target: Fuc(a1-3)[GalNAc(b1-4)]GlcNAc6S
How it was run: as §1

Gal(a1-3)Gal(b1-4)Glc = target: Gal(a1-3)Gal(b1-4)Glc
How it was run: as §1

[15] = target: Gal(a1-3)[Gal(a1-4)]Gal(b1-4)GlcNAc
How it was run: as §1

Gal(b1-3)GlcNAc(b1-2)Man = target: Gal(b1-3)GlcNAc(b1-2)Man
How it was run: as §1

[16] = target: Gal(b1-3)GlcNAc(b1-3)Gal(b1-4)Glc
How it was run: as §1

Gal(b1-4)Glc = target: Gal(b1-4)Glc
How it was run: as §1

[17] = target: Gal(b1-4)GlcNAc(b1-3)Gal(b1-4)GlcNAc(b1-2)Man(a1-3)[Gal(b1-4)GlcNAc(b1-3)Gal(b1-4)GlcNAc(b1-2)Man(a1-6)]Man(b1-4)GlcNAc(b1-4)GlcNAc
How it was run: as §1

[18] = target: Gal(b1-4)GlcNAc(b1-3)Gal(b1-4)GlcNAc(b1-3)Gal(b1-4)GlcNAc(b1-2)Man(a1-3)[Gal(b1-4)GlcNAc(b1-3)Gal(b1-4)GlcNAc(b1-3)Gal(b1-4)GlcNAc(b1-2)Man(a1-6)]Man(b1-4)GlcNAc(b1-4)GlcNAc
How it was run: as §1

Gal3S(b1-4)Glc = target: Gal3S(b1-4)Glc
How it was run: as §1

Gal3S4S(b1-4)GlcNAc = target: Gal3S4S(b1-4)GlcNAc
How it was run: as §1

GalNAc6S(b1-4)GlcNAc = target: GalNAc6S(b1-4)GlcNAc
How it was run: as §1

Glc(a1-6)Glc(a1-6)Glc = target: Glc(a1-6)Glc(a1-6)Glc
How it was run: as §1

[19] = target: GlcNAc(a1-4)Gal(b1-4)GalNAc
How it was run: as §1

[20] = target: GlcNAc(b1-2)[GlcNAc(b1-6)]Man(a1-6)[GlcNAc(b1-4)][GlcNAc(b1-2)Man(a1-3)]Man(b1-4)GlcNAc(b1-4)GlcNAc
How it was run: as §1

[21] = target: GlcNAc(b1-3)Gal(b1-4)GlcNAc(b1-3)Gal(b1-4)GlcNAc(b1-2)Man(a1-3)[GlcNAc(b1-3)Gal(b1-4)GlcNAc(b1-3)Gal(b1-4)GlcNAc(b1-2)Man(a1-6)]Man(b1-4)GlcNAc(b1-4)GlcNAc
How it was run: as §1

B1: PX14375A-pdi-503-28-503 (Parabacteroides distasonis) (protein)
chain: PLGSPEAGDISEERQAFLRLTAVYSVMKDFRYTWSMQCFGDVLSNDATYSGSSNDAQTFTLLENYQYQADHTEILNKYRYSYQCINKANLFIRDMEMADDALFSKYDKEQMIGEAKFIRAYTYFELVKTFGGVPCYTGVLDLDHERLGRASVEEIYSVIEQDLNDAVSVLPKKSEVANYESSYAGRITKGAAIAMQTRIYLYEKKYDEVKKAFEKFQNECGGEYSLVAPEDYTWQFSLDGEHCSSSILEVNMYNSSTQSSYNVNNGNRHVLMSMPRNMTIGFGCAQPTQALADAYDAEGDVIRKKTTLLSTEEAIEIETAAKGDVAPVTDDRTGWYNRKLYLAPGQREENRGNNQPTNLRLIRLAEVYLNYAEACYFSGDIANAQKYLNEVRSHVNLAPKNHTGSQLFEDIMNERHLEFGMEGFRFFDVVRVGWGEKVFNGTKKAEFGAKTPFSAGAEVLPIPQTEIDISDGLITN
glycan array binding signal (z-score) [1]: -1
glycan array binding signal (z-score) [2]: 0.809
glycan array binding signal (z-score) [3]: 1.43
glycan array binding signal (z-score) [4]: 0.828
glycan array binding signal (z-score) [5]: -0.25
glycan array binding signal (z-score) [6]: -0.279
glycan array binding signal (z-score) [7]: 0.279
glycan array binding signal (z-score) (Fuc(a1-2)[Gal(a1-3)]Gal): 0.139
glycan array binding signal (z-score) [8]: 1.43
glycan array binding signal (z-score) [9]: -0.223
glycan array binding signal (z-score) [10]: -0.166
glycan array binding signal (z-score) [11]: -0.304
glycan array binding signal (z-score) (Fuc(a1-3)GlcNAc): -0.753
glycan array binding signal (z-score) [12]: -0.205
glycan array binding signal (z-score) [13]: 0.08
glycan array binding signal (z-score) [14]: 0.949
glycan array binding signal (z-score) (Gal(a1-3)Gal(b1-4)Glc): -0.124
glycan array binding signal (z-score) [15]: 2.05
glycan array binding signal (z-score) (Gal(b1-3)GlcNAc(b1-2)Man): -0.555
glycan array binding signal (z-score) [16]: 10.3
glycan array binding signal (z-score) (Gal(b1-4)Glc): -0.065
glycan array binding signal (z-score) [17]: 5.38
glycan array binding signal (z-score) [18]: 2.49
glycan array binding signal (z-score) (Gal3S(b1-4)Glc): -0.196
glycan array binding signal (z-score) (Gal3S4S(b1-4)GlcNAc): -0.718
glycan array binding signal (z-score) (GalNAc6S(b1-4)GlcNAc): -0.507
glycan array binding signal (z-score) (Glc(a1-6)Glc(a1-6)Glc): -0.184
glycan array binding signal (z-score) [19]: 0.594
glycan array binding signal (z-score) [20]: -0.508
glycan array binding signal (z-score) [21]: 1.59
